Several values for one entry are separate records, joined by “and”; a condition that tells them apart may be missing. Equal entries are not always repeated. Among all 5,500 compounds or so, about 2,000 (36%) were called active. Not shown: some 18% with an inconclusive outcome. Rule as the data show it: active = normalized growth mostly below about 0.91 (no sharp cut-off); inconclusive = no clear call, values can overlap the other calls; inactive = mostly above about 0.92. This is one part of the list.
Assay: chemical genetic growth profiling, strain panel (AID 1159580);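 also: tested at 20 µM; growth read once vehicle control cultures reached saturation at 30 °C; 1 = growth at the plate median or of vehicle wells; lower values mean less growth of the strain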
Conditions: S. cerevisiae deletion strains, growth OD
[1] = locus YAL013W, strain DEP1, stronger effect = lower value
[2] = locus YAL040C, strain CLN3, stronger effect = lower value
[3] = locus YBR229C, strain ROT2, stronger effect = lower value
[4] = locus YCL061C, strain MRC1 (second series), stronger effect = lower value
[5] = locus YDL101C, strain DUN1, stronger effect = lower value
[6] = locus YDR150W, strain NUM1, stronger effect = lower value
[7] = locus YDR363W, strain ESC2, stronger effect = lower value
[8] = locus YEL061C, strain CIN8, stronger effect = lower value
[9] = locus YER002W, strain NOP16, stronger effect = lower value
[10] = locus YGR078C, strain PAC10, stronger effect = lower value
[11] = locus YGR229C, strain SMI1, stronger effect = lower value
[12] = locus YHR030C, strain SLT2, stronger effect = lower value
[13] = locus YJL187C, strain SWE1, stronger effect = lower value
[14] = locus YJR043C, strain POL32, stronger effect = lower value
[15] = locus YJR075W, strain HOC1, stronger effect = lower value
[16] = locus YLR039C, strain RIC1, stronger effect = lower value
[17] = locus YLR262C, strain YPT6, stronger effect = lower value
[18] = locus YMR263W, strain SAP30, stronger effect = lower value
[19] = locus YNL175C, strain NOP13, stronger effect = lower value
[20] = locus YNL197C, strain WHI3, stronger effect = lower value
[21] = locus YNL224C, strain SQS1, stronger effect = lower value
[22] = locus YNL322C, strain KRE1, stronger effect = lower value
[23] = locus YOR083W, strain WHI5 (second series), stronger effect = lower value
[24] = locus YPL055C, strain LGE1, stronger effect = lower value
[25] = locus YNL153C, strain GIM3, stronger effect = lower value

Measured: normalized growth

O=P1(N(CCCl)CCCl)NCCCO1 (stereo not drawn)
inactive: [1] 0.998 and 0.974 | locus YAL021C, strain ccr4, stronger effect = lower value 0.995 | locus YAL026C, strain drs2, stronger effect = lower value 0.981 | locus YAL030W, strain snc1, stronger effect = lower value 1.01 | [2] 0.973 | locus YBL061C, strain skt5, stronger effect = lower value 1.01 | locus YBR009C, strain hhf1, stronger effect = lower value 1.01 | locus YBR021W, strain FUR4, stronger effect = lower value 1.02 | locus YBR023C, strain chs3, stronger effect = lower value 1.02 | locus YBR171W, strain sec66, stronger effect = lower value 1 | [3] 1 | locus YBR231C, strain swc5, stronger effect = lower value 0.995 | locus YBR279W, strain paf1, stronger effect = lower value 1 | locus YCL011C, strain gbp2, stronger effect = lower value 1.01 | locus YCL016C, strain dcc1, stronger effect = lower value 1.04 | locus YCL029C, strain bik1, stronger effect = lower value 1.03 | [4] 1 | locus YCL061C, strain MRC1, stronger effect = lower value 1 | locus YCL069W, strain vba3, stronger effect = lower value 0.995 | locus YCR088W, strain abp1, stronger effect = lower value 1 | locus YDL005C, strain med2, stronger effect = lower value 0.99 | locus YDL035C, strain GPR1, stronger effect = lower value 1.02 | locus YDL040C, strain nat1, stronger effect = lower value 0.998 | locus YDL074C, strain BRE1, stronger effect = lower value 1.03 | [5] 1.01 | locus YDL185W, strain tfp1, stronger effect = lower value 1.01 | locus YDL192W, strain arf1, stronger effect = lower value 1.03 | locus YDR001C, strain nth1, stronger effect = lower value 0.992 | locus YDR069C, strain doa4, stronger effect = lower value 1 | locus YDR101C, strain arx1, stronger effect = lower value 1.02 | locus YDR137W, strain rgp1, stronger effect = lower value 1.01 | [6] 0.996 | locus YDR159W, strain sac3, stronger effect = lower value 0.99 | locus YDR162C, strain NBP2, stronger effect = lower value 1.01 | locus YDR195W, strain ref2 0.977 | locus YDR297W, strain sur2, stronger effect = lower value 1.03 | locus YDR318W, strain mcm21, stronger effect = lower value 1.03 | locus YDR334W, strain swr1, stronger effect = lower value 0.994 | locus YDR335W, strain msn5, stronger effect = lower value 1.01 | [7] 0.962 | locus YDR388W, stronger effect = lower value 1.02 | locus YDR392W, strain spt3, stronger effect = lower value 0.941 | locus YDR502C, strain sam2, stronger effect = lower value 1.06 | locus YEL003W, strain gim4, stronger effect = lower value 0.991 | locus YEL037C, strain rad23, stronger effect = lower value 0.984 | locus YEL061C, strain CIN8 (second series), stronger effect = lower value 0.98 | [8] 1 | [9] 1.01 | locus YER015W, strain faa2, stronger effect = lower value 1.02 | locus YER016W, strain bim1, stronger effect = lower value 0.997 | locus YER110C, stronger effect = lower value 1.05 | locus YER111C, strain swi4, stronger effect = lower value 0.995 | locus YER155C, strain BEM2 (second series), stronger effect = lower value 0.936 | locus YER155C, strain BEM2, stronger effect = lower value 0.996 | locus YER167W, strain BCK2, stronger effect = lower value 1 | locus YFR010W, strain ubp6, stronger effect = lower value 0.971 | locus YGL078C, strain dbp3, stronger effect = lower value 1.03 | locus YGL086W, strain mad1, stronger effect = lower value 1.03 | locus YGL167C, strain pmr1, stronger effect = lower value 1.01 | locus YGL173C, strain kem1, stronger effect = lower value 1.01 | locus YGL227W, strain vid30, stronger effect = lower value 0.992 | locus YGL240W, strain doc1, stronger effect = lower value 0.983 | locus YGL248W, strain PDE1, stronger effect = lower value 1.01 | locus YGL253W, strain hxk2, stronger effect = lower value 0.987 | [10] 0.988 | locus YGR135W, strain pre9, stronger effect = lower value 1.04 | [11] 1 | locus YGR252W, strain gcn5, stronger effect = lower value 1.07 | locus YHR013C, strain ard1, stronger effect = lower value 1.03 | locus YHR027C, strain rpn1, stronger effect = lower value 1.01 | [12] 1.01 and 0.994 | locus YHR079C, strain IRE1 (second series), stronger effect = lower value 1.03 | locus YHR079C, strain IRE1, stronger effect = lower value 0.991 | locus YHR094C, strain hxt1, stronger effect = lower value 1.03 | locus YHR129C, strain ARP1, stronger effect = lower value 1 | locus YHR142W, strain chs7, stronger effect = lower value 1.02 | locus YHR200W, strain rpn10, stronger effect = lower value 1.02 | locus YIL066C, strain RNR3, stronger effect = lower value 1.02 | locus YIL073C, strain SPO22, stronger effect = lower value 1.01 | locus YIL125W, strain kgd1, stronger effect = lower value 1.02 | locus YIR030C, strain dcg1, stronger effect = lower value 1.03 | locus YJL092W, strain hpr5, stronger effect = lower value 1.01 | locus YJL095W, strain BCK1 (second series), stronger effect = lower value 1.01 | locus YJL095W, strain BCK1, stronger effect = lower value 1.03 and 0.99 | locus YJL115W, strain asf1, stronger effect = lower value 0.994 | locus YJL129C, strain trk1, stronger effect = lower value 1.02 | locus YJL134W, strain LCB3, stronger effect = lower value 1.01 | locus YJL154C, strain vps35, stronger effect = lower value 0.988 | locus YJL164C, strain tpk1, stronger effect = lower value 1.01 | locus YJL166W, strain qcr8, stronger effect = lower value 1.03 | locus YJL168C, strain set2, stronger effect = lower value 1.02 | locus YJL187C, strain SWE1 (second series), stronger effect = lower value 1.01 | [13] 1.02 | [14] 1.01 | locus YJR066W, strain TOR1, stronger effect = lower value 1 | [15] 1 | locus YKL009W, strain mrt4, stronger effect = lower value 0.957 | locus YKL068W, stronger effect = lower value 1 | locus YKL160W, strain elf1, stronger effect = lower value 1.03 | locus YKR001C, strain vps1, stronger effect = lower value 1.03 | locus YKR026C, strain gcn3, stronger effect = lower value 0.993 | locus YKR091W, strain srl3, stronger effect = lower value 1.01 | locus YLL001W, strain dnm1, stronger effect = lower value 1.04 | locus YLL026W, stronger effect = lower value 1.01 | locus YLL041C, strain sdh2, stronger effect = lower value 0.991 | locus YLR027C, strain aat2, stronger effect = lower value 0.992 | [16] 1.02 | locus YLR058C, strain SHM2, stronger effect = lower value 1.01 | locus YLR102C, strain apc9, stronger effect = lower value 1.02 | locus YLR113W, strain HOG1, stronger effect = lower value 0.994 | locus YLR221C, strain rsa3, stronger effect = lower value 1.07 | locus YLR258W, strain gsy2, stronger effect = lower value 1.01 | locus YLR262C, strain YPT6 (second series), stronger effect = lower value 1.01 | [17] 1.01 | locus YLR268W, strain sec22, stronger effect = lower value 1.03 | locus YLR320W, strain mms22, stronger effect = lower value 1.05 | locus YLR330W, strain CHS5, stronger effect = lower value 1.01 | locus YLR342W, strain FKS1 (second series), stronger effect = lower value 1.02 | locus YLR342W, strain FKS1, stronger effect = lower value 1 | locus YLR357W, strain rsc2, stronger effect = lower value 0.984 | locus YLR370C, strain arc18, stronger effect = lower value 1.02 | locus YLR371W, strain rom2, stronger effect = lower value 1.02 | locus YLR384C, strain iki3, stronger effect = lower value 1 | locus YLR418C, strain cdc73, stronger effect = lower value 1.1 | locus YML016C, strain PPZ1, stronger effect = lower value 1 | locus YML032C, strain rad52, stronger effect = lower value 1.03 | locus YML120C, strain ndi1, stronger effect = lower value 1.04 | locus YML124C, strain tub3, stronger effect = lower value 1.04 | locus YMR058W, strain fet3, stronger effect = lower value 0.99 | locus YMR078C, strain ctf18, stronger effect = lower value 1.03 | locus YMR125W, strain sto1, stronger effect = lower value 0.981 | locus YMR129W, stronger effect = lower value 0.991 | locus YMR205C, strain PFK2, stronger effect = lower value 1.03 | locus YMR223W, strain ubp8, stronger effect = lower value 1.05 | locus YMR231W, strain pep5, stronger effect = lower value 0.997 | [18] 1.01 and 1 | locus YMR307W, strain GAS1, stronger effect = lower value 1.03 and 0.994 | locus YNL067W, strain RPL9B, stronger effect = lower value 1.01 | locus YNL071W, strain lat1, stronger effect = lower value 0.991 | locus YNL128W, strain TEP1, stronger effect = lower value 1.02 and 0.983 | [19] 0.989 | locus YNL183C, strain NPR1, stronger effect = lower value 0.946 | [20] 0.976 | locus YNL209W, strain ssb2, stronger effect = lower value 1.01 | [21] 0.995 | locus YNL233W, strain BNI4, stronger effect = lower value 1.02 | locus YNL248C, strain rpa49, stronger effect = lower value 0.914 | locus YNL250W, strain rad50, stronger effect = lower value 1.03 | locus YNL271C, strain bni1, stronger effect = lower value 1.02 | locus YNL298W, strain CLA4, stronger effect = lower value 1.04 | locus YNL307C, strain MCK1, stronger effect = lower value 1.02 | locus YNL322C, strain KRE1 (second series), stronger effect = lower value 1.01 | [22] 0.996 | locus YNR049C, strain mso1, stronger effect = lower value 0.993 | locus YNR052C, strain pop2, stronger effect = lower value 1.02 | locus YOL147C, strain pex11, stronger effect = lower value 1.02 | locus YOR001W, strain rrp6, stronger effect = lower value 0.934 | locus YOR061W, strain CKA2, stronger effect = lower value 1.02 | locus YOR069W, strain VPS5, stronger effect = lower value 1.01 | locus YOR070C, strain gyp1, stronger effect = lower value 1.01 | locus YOR080W, strain dia2, stronger effect = lower value 1.01 | [23] 0.978 | locus YOR083W, strain WHI5, stronger effect = lower value 1.05 | locus YOR106W, strain vam3, stronger effect = lower value 1.06 | locus YOR136W, strain idh2, stronger effect = lower value 1.03 | locus YOR144C, strain elg1, stronger effect = lower value 1.05 | locus YOR184W, strain ser1, stronger effect = lower value 1.08 | locus YOR231W, strain MKK1, stronger effect = lower value 1 | locus YOR265W, strain rbl2, stronger effect = lower value 1.01 | locus YOR270C, strain vph1, stronger effect = lower value 1.04 | locus YOR290C, strain snf2, stronger effect = lower value 1.03 | locus YOR316C, strain cot1, stronger effect = lower value 1.04 | locus YPL051W, strain arl3, stronger effect = lower value 1.02 | [24] 1 | locus YPL078C, strain atp4, stronger effect = lower value 0.991 | locus YPL106C, strain sse1, stronger effect = lower value 1.04 | locus YPL240C, strain hsp82, stronger effect = lower value 1 | locus YPL256C, strain CLN2, stronger effect = lower value 0.992 | locus YPR119W, strain clb2, stronger effect = lower value 1.03 | locus YPR141C, strain kar3, stronger effect = lower value 1.01 | locus YPR163C, strain tif3, stronger effect = lower value 1.02 | locus YPR167C, strain met16, stronger effect = lower value 1.02 | strain wtn01, stronger effect = lower value 1.06
active: locus YKL085W, strain MDH1 (second series), stronger effect = lower value 1.08 [resistant] | locus YKL085W, strain MDH1, stronger effect = lower value 1.08 [resistant]

Cc1[nH]c2ccc(O)cc2c1CCN
inactive: [2] 1 | [4] 1.01 | [7] 1.05 | [9] 1 | [18] 1.01 | [25] 1.03 | [19] 1.01 | [20] 0.987 | [21] 0.996 | [22] 1.02 | [23] 0.999

O=C(O)CCCNCc1cccc2ccccc12
inactive: [1] 1.01 | [3] 1.01 | [5] 0.998 | [6] 0.984 | [8] 1.01 | [10] 1.01 | [11] 1 | [12] 1.02 | locus YHR087W, strain rtc3, stronger effect = lower value 1.01 | [13] 1 | [14] 1.01 | [15] 0.974 | locus YKL190W, strain CNB1, stronger effect = lower value 1 | [16] 1 | locus YLR058C, strain SHM2 (second series), stronger effect = lower value 1 | locus YLR085C, strain ARP6, stronger effect = lower value 1.01 | [17] 0.999 | locus YML094W, strain GIM5, stronger effect = lower value 1.07 | locus YMR219W, strain ESC1, stronger effect = lower value 0.992 | [18] 1 | [25] 0.992 | locus YNL298W, strain CLA4 (second series), stronger effect = lower value 1 | [22] 1.01 | locus YNR030W, strain Alg12, stronger effect = lower value 1 | [24] 1.03 | locus YPL241C, strain CIN2, stronger effect = lower value 1.06 | locus YPR135W, strain CTF4, stronger effect = lower value 1.05
